This excerpt belongs to a sample that is enriched for hits.
Shiga inhibitor = inhibitors of Shiga toxin in Vero cells. Vero cells, Shiga toxin protein synthesis inhibition reporter. inhibition, % at 38.7 µM. actives 9.2% (n = 290,000). AID 2315; in the data active means inhibition mostly above about 28%, no sharp cut-off; inactive means mostly below about 43%; further: 0% is about no effect
SARS PLpro yeast = blocks SARS-CoV papain-like protease in a yeast assay; actives 0.19% (n = 330,000); Potency, µM (highest dose often 32.9 µM), without a hit: at the top dose activity, positive = growth rescue, actives largely listed as activators; S. cerevisiae expressing SARS-CoV PLpro, growth rescue; calls by dose curve; further: potency means the concentration at half of the fitted maximal effect; 0% is about no effect; nearly all actives have a fitted effect of over 55% in size
AMA1-RON2 inh = inhibitors of Plasmodium falciparum AMA1-RON2 interaction | AlphaScreen AMA1-biotinylated RON2 peptide binding | Potency, µM (doses to about 58.2 µM), for the others: top-dose activity change, negative = inhibition, hits mostly inhibitors | actives 0.2% (n = 360,000) | AID 720542;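 further: potency means the concentration at half of the fitted maximal effect; 0% = vehicle wells and -100% = peptide control; nearly all actives have a fitted effect of over 45% in size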
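AMA1 (3D7) with his tag at 25 nM final met compounds first, then biotinylated RON2 peptide at 25 nM; detection used donor plus acceptor beads, 10 µg/mL apiece, read by AlphaScreen after 30 min at room temperature.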
AmpC no deterg = AmpC beta-lactamase inhibition without detergent. Potency, µM (doses to about 57.1 µM), inactives show at the top dose activity change, negative = inhibition, hits mostly inhibitors. actives 0.52% (n = 330,000). AmpC nitrocefin hydrolysis, absorbance 480 nm, 0.0001% Triton;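 further: potency means the concentration at half of the fitted maximal effect; plate controls were no compound for no effect and no enzyme for full effect; nearly all actives have a fitted effect of over 20% in size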
Target sequence (P00811 whole entry, looked up): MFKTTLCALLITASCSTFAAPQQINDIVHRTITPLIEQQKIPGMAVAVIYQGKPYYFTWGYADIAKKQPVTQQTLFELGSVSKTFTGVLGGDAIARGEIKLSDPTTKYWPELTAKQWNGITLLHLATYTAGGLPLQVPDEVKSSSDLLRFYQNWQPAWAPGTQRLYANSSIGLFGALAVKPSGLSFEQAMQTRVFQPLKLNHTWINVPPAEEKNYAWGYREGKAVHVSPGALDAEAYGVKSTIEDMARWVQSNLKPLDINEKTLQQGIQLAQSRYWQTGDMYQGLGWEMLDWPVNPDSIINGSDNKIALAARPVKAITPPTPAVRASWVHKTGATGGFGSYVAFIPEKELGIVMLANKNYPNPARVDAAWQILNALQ
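20 mM phosphate pH 7.0 + 0.01% (detergent screen) or 0.0001% Triton X-100; 5.3 nM AmpC reagent; cpd preinc 15 min RT; nitrocefin (800 uM stock) to start; A480 q20 s × 4 min; Activity was normalised to no-enzyme and no-compound control wells.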
Cycloheximide cs = affects cycloheximide protein synthesis inhibition readout, counter-screen; actives 12% (n = 300,000); max response, %; cell reporter, cycloheximide protein synthesis inhibition counterscreen; in the data active means max response mostly above about 13%, no sharp cut-off; inactive means mostly below about 14%; further: read at 38.3 µM for the half of the compounds with a filed dose; 0% is about no effect
AmpC inh detg = AmpC beta-lactamase inhibition with detergent present. P00811. AmpC hydrolysis of nitrocefin, absorbance 480 nm, 0.01% Triton. Potency, µM (series often up to 114 µM), without a hit: at the highest dose activity change, negative = inhibition, hits mostly inhibitors. actives 0.041% (n = 370,000). AID 485294;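 further: potency means the concentration at half of the fitted maximal effect; 0% = no-compound wells and -100% = no-enzyme wells; nearly all actives have a fitted effect of over 25% in size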
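AmpC (5.3 nM in the dispensed reagent) in 20 mM phosphate pH 7.0 with 0.01% (detergent screen) or 0.0001% Triton X-100 was preincubated with compounds for 15 min at room temperature. Nitrocefin was then added from an 800 uM solution, and hydrolysis was followed at 480 nm.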
Numbers without * were called inactive. Unless noted, the call rests on the fitted dose curve; in most records, active means well fitted curve in the direction sought with a large enough effect; inconclusive means small, poorly fitted or top-dose-only effect, or another doubt; inactive means no such curve, though single readings can be large; an effect the other way counts as inactive or inconclusive.

Screening O=[N+]([O-])c1ccc(S(=O)(=O)N/N=C/c2ccc3c(c2)OCO3)cc1 returned Shiga inhibitor 49.6*, SARS PLpro yeast -3.5%, AMA1-RON2 inh 0.9%, AmpC no deterg -29.7%, Cycloheximide cs 31.2* and AmpC inh detg -11.1%.
COc1cccc(/C=C/C(=O)OCC(=O)Nc2cccc(S(=O)(=O)N(C)C)c2)c1 was read as Shiga inhibitor 5.6, SARS PLpro yeast 0.1%, AMA1-RON2 inh 35.6%, AmpC no deterg -36.3%, Cycloheximide cs 15.1* and AmpC inh detg 4.8%.
`NS(=O)(=O)c1cccc(NC(=O)CSc2nc3ccc(Cl)cc3[nH]2)c1` gave Shiga inhibitor 20.8, SARS PLpro yeast 0.7%, AMA1-RON2 inh 6.3%, AmpC no deterg 17.8µM*, Cycloheximide cs -5.8 and AmpC inh detg inconclusive.
`CCOc1ccc(N(C)C(=O)CCc2nnc3ccc(NCc4ccco4)nn23)cc1` gave Shiga inhibitor -12.2, SARS PLpro yeast -7.0%, AMA1-RON2 inh -11.7%, AmpC no deterg 23.5%, Cycloheximide cs -4.4 and AmpC inh detg -7.8%.
`CC(C)(C)NC(=O)NC(=O)CN1CCN(S(=O)(=O)c2ccccc2)CC1` gave Shiga inhibitor -4.5, SARS PLpro yeast -4.4%, AMA1-RON2 inh 15.6%, AmpC no deterg -0.8%, Cycloheximide cs -1.9 and AmpC inh detg 2.9%.
Screening Cc1c(C#N)c(O)n(C)c(=O)c1N=Nc1ccc(S(N)(=O)=O)cc1 returned Shiga inhibitor 107.7*, SARS PLpro yeast 0.4%, AMA1-RON2 inh 3.5%, AmpC no deterg -14.7%, Cycloheximide cs 27.1 and AmpC inh detg -4.9%.
`Clc1ccccc1CSc1nncn1-c1cccnc1` gave Shiga inhibitor 14.0, SARS PLpro yeast -1.5%, AmpC no deterg -15.4%, Cycloheximide cs -0.6 and AmpC inh detg 4.8%.
Screening Cc1ccc(NC(=O)CSc2nnc3ccccn23)cc1 returned Shiga inhibitor 72.1*, SARS PLpro yeast -0.1%, AMA1-RON2 inh -2.3%, AmpC no deterg -17.9%, Cycloheximide cs 14.9 and AmpC inh detg 0.1%.
Cc1ccc(-c2ccc(=O)n(CCC(=O)N3CCC4(CC3)OCCO4)n2)cc1 was read as Shiga inhibitor 138.1*, SARS PLpro yeast -2.3%, AMA1-RON2 inh 0.0%, AmpC no deterg 22.7%, Cycloheximide cs 46.5* and AmpC inh detg -5.4%.
`Clc1ccc(/C=C/c2nc3ccccc3[nH]2)c(Cl)c1` gave Shiga inhibitor 15.2, SARS PLpro yeast -45.6%, AMA1-RON2 inh -4.8%, AmpC no deterg 11.2µM*, Cycloheximide cs -1.2 and AmpC inh detg -3.8%.
`CC(=O)Nc1nc2c(ccc3ccccc32)s1` gave Shiga inhibitor 19.7, SARS PLpro yeast 13.8%, AMA1-RON2 inh -1.7%, AmpC no deterg -17.8%, Cycloheximide cs 9.9* and AmpC inh detg inconclusive.
`Cn1c(O)c(/C=N/NC(=O)c2cc3ccccc3cc2O)c2ccccc21` gave Shiga inhibitor 79.8*, SARS PLpro yeast 12.9%, AMA1-RON2 inh 125.2%, AmpC no deterg -35.1%, Cycloheximide cs 20.8 and AmpC inh detg -7.0%.
Screening Cc1oc2ccc(OCc3ccc(Br)cc3)cc2c1C(=O)O returned Shiga inhibitor 10.2, SARS PLpro yeast 0.7%, AMA1-RON2 inh -7.7%, AmpC no deterg -37.0%, Cycloheximide cs 9.4 and AmpC inh detg -10.1%.
For N#C/C(=C/c1ccc(-c2cc(C(=O)O)cc(C(=O)O)c2)o1)c1nc2ccccc2s1 the results were Shiga inhibitor -1.1, SARS PLpro yeast 0.0%, AmpC no deterg -53.9%, Cycloheximide cs 8.0 and AmpC inh detg -5.8%.
For N#Cc1c(SCC(=O)Nc2ccccc2)nsc1SCC(=O)Nc1ccccc1 the results were Shiga inhibitor -8.0, SARS PLpro yeast 29.7%, AMA1-RON2 inh 0.5%, AmpC no deterg -14.5%, Cycloheximide cs -0.3 and AmpC inh detg -12.8%.
C[C@@H](C(=O)Nc1ccc2ccccc2c1)[C@H]1C[C@]1(C)[C@H](NC(=O)OCc1ccccc1)c1ccccc1 was read as Shiga inhibitor 51.2*, SARS PLpro yeast inconclusive, AMA1-RON2 inh -22.2%, AmpC no deterg -43.1%, Cycloheximide cs 19.2* and AmpC inh detg -10.8%.
Screening COc1cccc(/C=N/n2c(=O)[nH]c3ccccc32)c1OC returned Shiga inhibitor 41.7*, SARS PLpro yeast -2.7%, AMA1-RON2 inh -27.3%, AmpC no deterg -1.3%, Cycloheximide cs 38.5* and AmpC inh detg inconclusive.
COc1ccc(/C=C2\Sc3ccc(C(=O)N4CCOCC4)cc3N(C)C2=O)cc1 was read as Shiga inhibitor 35.1, SARS PLpro yeast 23.2%, AMA1-RON2 inh -9.9%, AmpC no deterg 170.6%, Cycloheximide cs 8.3 and AmpC inh detg -6.4%.
Screening O=C(CN1C(=O)S/C(=C\c2ccccc2)C1=O)NNC(=O)c1ccccc1O returned Shiga inhibitor 4.1, SARS PLpro yeast 7.6%, AMA1-RON2 inh 4.1%, AmpC no deterg -35.4%, Cycloheximide cs -3.2 and AmpC inh detg inconclusive.
C/C(Cn1nnc([N+](=O)[O-])n1)=N\NC(=O)c1ccc(O)cc1 was read as Shiga inhibitor 61.9*, SARS PLpro yeast 4.1%, AMA1-RON2 inh 45.1%, AmpC no deterg -25.1%, Cycloheximide cs 22.9* and AmpC inh detg 4.3%.
Cc1ccc(CNc2ncccc2-c2nc(-c3ccc(Cl)cc3)no2)cc1 was read as AmpC inh detg 15.1%.
For O=C(c1ccco1)N1CCC(c2nc3c(nnn3Cc3c(Cl)cccc3Cl)c(=O)[nH]2)CC1 the results were Shiga inhibitor 3.7, SARS PLpro yeast 1.9%, AMA1-RON2 inh -9.6%, AmpC no deterg 14.9%, Cycloheximide cs -4.7 and AmpC inh detg 1.0%.
For C[n+]1c(/C=C/c2ccc(O)cc2)ccc2ccccc21 the results were Shiga inhibitor 64.3*, SARS PLpro yeast 0.6%, AMA1-RON2 inh -19.7%, AmpC no deterg -18.8%, Cycloheximide cs 49.8* and AmpC inh detg 0.8%.
For COc1cc(/C=C(\C#N)c2nc3c(s2)CCCC3)ccc1O the results were Shiga inhibitor 68.0*, SARS PLpro yeast -25.4%, AmpC no deterg -7.4%, Cycloheximide cs 50.2* and AmpC inh detg -8.8%.
`CC(C(=O)N1CCCc2c1c(=O)oc1ccc(O)cc21)N1CCc2ccccc2C1` (centres undefined) gave Shiga inhibitor -22.5, SARS PLpro yeast 3.4%, AMA1-RON2 inh -8.2%, AmpC no deterg -29.7%, Cycloheximide cs -9.8 and AmpC inh detg inconclusive.
Screening CN1CCN(c2ccc(NC(=O)COc3ccc4ccccc4c3)cc2)CC1 returned Shiga inhibitor 4.2, SARS PLpro yeast -1.6%, AMA1-RON2 inh -28.8%, AmpC no deterg -2.7%, Cycloheximide cs 8.8 and AmpC inh detg -3.5%.
Screening Clc1ccc2nnnc(-c3ccccc3)c2c1 returned Shiga inhibitor 97.8*, SARS PLpro yeast -38.7%, AMA1-RON2 inh 0.0%, AmpC no deterg -15.2%, Cycloheximide cs 52.1* and AmpC inh detg inconclusive.
For COc1ccc(C)cc1NC(=O)C(=O)N1CCCC1 the results were Shiga inhibitor -3.9, SARS PLpro yeast 2.0%, AMA1-RON2 inh 1.1%, AmpC no deterg 4.4%, Cycloheximide cs -2.7 and AmpC inh detg -10.0%.
